{"source": "ChEMBL document CHEMBL3988442", "about": "“University of Dundee, Small-Polar-MMV Screening Library” (2021)", "note": "The whole screen tested about 48,000 compounds, of which about 13,000 (27%) showed an effect of 50% or more. Some of the results follow."}
{"test_system": "Wolbachia pipientis", "assay": "Anti-Wolbachia Cell-Based Screen", "assay_type": "functional", "set-up": "scale not given: in the data most compounds retested in dose-response had high values", "settings": "5 µM", "units": {"Percent Effect": "%"}}
{"smiles": "Cn1cc(C[C@H]2[C@H](N3CCOCC3)CCN2c2ncc(F)cn2)cn1.O=C(O)C(F)(F)F", "Percent Effect": -13.6}
{"smiles": "CN(C)c1nc(CNC(=O)NC2CCc3ccccc32)cs1", "note": "(stereo unspecified)", "Percent Effect": 14.75}
{"smiles": "CN(C)C(CNS(=O)(=O)c1ccc(F)cc1F)c1cccn1C", "note": "(stereo unspecified)", "Percent Effect": -13.11}
{"smiles": "CS(=O)(=O)N1CCOCC2(CCN(C(=O)c3cccnc3)CC2)C1.O=C(O)C(F)(F)F", "Percent Effect": -2.226}
{"smiles": "Cc1cc(C)c(C(=O)Nc2cccc(CN3CCC(CO)CC3)c2)o1", "Percent Effect": 132.4}
{"smiles": "CN1CCC(N2CCOC[C@H]2c2nc(C(C)(C)C)c[nH]2)CC1", "Percent Effect": -19.67}
{"smiles": "CCOCC1CN(CCOCc2ccccc2)Cc2c1cnn2C", "note": "(stereo unspecified)", "Percent Effect": -3.92}
{"smiles": "CCCS(=O)(=O)N1Cc2c(ncn2Cc2ccccc2)C[C@H]1C(=O)OC", "Percent Effect": -4.606}
{"smiles": "Cc1nc(C)c(C(=O)Nc2cnn(CC(=O)NC3CCCC3)c2)s1", "Percent Effect": 111.4}
{"smiles": "CCc1nc(CN2CCCC(NCCn3cncn3)C2)no1", "note": "(stereo unspecified)", "Percent Effect": 25.84}
{"smiles": "N#Cc1cccc(CN2CC3(CCCCN3c3cccnc3)CC2=O)c1.O=C(O)C(F)(F)F", "note": "(stereo unspecified)", "Percent Effect": 9.304}
{"smiles": "CCN(CCO)C(=O)C1CCC(=O)N(Cc2cccc(OC)c2)C1", "note": "(stereo unspecified)", "Percent Effect": 4.416}
{"smiles": "COc1ccc(C)cc1-c1[nH]c2ccccc2c1C(=O)O", "Percent Effect": 86.15}
{"smiles": "Cc1ccc(-c2nnc([C@H]3CCN(C4CCC4)C3)o2)cc1", "Percent Effect": 10.26}
{"smiles": "CC(C)(C)OC(=O)N1CCC[C@H](NCC2CCOCC2)C1", "Percent Effect": -10.59}
{"smiles": "Cc1nc2sccn2c1CN(CCCN(C)C)Cc1ccco1.O=C(O)CC(O)(CC(=O)O)C(=O)O", "Percent Effect": 131.3}
{"smiles": "CCC(C)N(Cc1sccc1C)C(=O)c1ccc(S(C)(=O)=O)cc1", "note": "(stereo unspecified)", "Percent Effect": 114.6}
{"smiles": "CN(Cc1ccncn1)c1nccc(CCC(F)(F)F)n1", "Percent Effect": 2.558}
{"smiles": "CN(Cc1ccsc1)C(=O)c1nc(N2CCCCC2)ncc1Cl", "Percent Effect": 3.668}
{"smiles": "COc1coc(C(=O)Nc2nc(C)cs2)cc1=O", "Percent Effect": 134.8}
{"smiles": "CC(C)n1c(=O)c2ccccc2n(CCN2CCCCC2)c1=O", "Percent Effect": 58.61}
{"smiles": "O=C(NC1CCCN(CCc2ccccc2)C1)c1ccccn1", "note": "(stereo unspecified)", "Percent Effect": 90.98}
{"smiles": "COc1cccc(OC)c1C(=O)NCC(c1cccn1C)N1CCCC1", "note": "(stereo unspecified)", "Percent Effect": 106.6}
{"smiles": "O=C(CCc1ccco1)N1CCc2[nH]nc(COc3ccccc3)c2C1", "Percent Effect": 91.35}
{"smiles": "COCc1cncc2c1CCN(C(=O)c1ccc(C)o1)C2", "Percent Effect": -6.966}
{"smiles": "CNC(=O)c1cccc(CCNC2CCSc3ccccc32)c1", "note": "(stereo unspecified)", "Percent Effect": -5.556}
{"smiles": "COc1ccc(F)cc1C(=O)N1CCn2c(nnc2C(F)(F)F)C1", "Percent Effect": -12.82}
{"smiles": "O=C(NC[C@@H]1CCCO1)c1cccnc1N1CCCC1c1ccccn1", "note": "(stereo partly specified)", "Percent Effect": 123.2}
{"smiles": "Cc1nc(CO[C@H]2CN(C(=O)c3ccc[nH]3)[C@@H]3COC[C@H]23)cs1.O=C(O)C(F)(F)F", "Percent Effect": -0.1564}
{"smiles": "CCN(CC)CCNC(=O)c1ccc(Cl)c(NS(C)(=O)=O)c1", "Percent Effect": -1.52}
{"smiles": "CN(C)S(=O)(=O)N1CCN(c2ccnc(N3CCCC3)n2)CC1", "Percent Effect": 6.981}
{"smiles": "O=C(NCc1nc(C2CC2)no1)N1CCOC(c2ccccc2F)C1", "note": "(stereo unspecified)", "Percent Effect": 3.199}
{"smiles": "CC(C)N(Cc1cccnc1)C(=O)CCSc1ccc(C#N)cc1", "Percent Effect": -11.64}
{"smiles": "NCCO[C@H]1C[C@@H](O)C12CCN(C(=O)COc1cccc(Cl)c1)CC2", "Percent Effect": -10.97}
{"smiles": "CNC(=O)[C@@H](c1ccccc1)N1CCC[C@H]1C(=O)NCc1ccccn1.Cl.Cl", "Percent Effect": -0.04544}
{"smiles": "COC(=O)c1ccc(S(=O)(=O)N(C)CC(N)=O)c(Cl)c1", "Percent Effect": -3.285}
{"smiles": "COc1cccc(OCC2CCCN(C(C)=O)C2)c1", "note": "(stereo unspecified)", "Percent Effect": -1.082}
{"smiles": "CC(C)n1ccnc1CN1CCOC(C)(C(=O)N2CCOCC2)C1", "note": "(stereo unspecified)", "Percent Effect": 127.3}
{"smiles": "Cn1cc(C(NCc2ccc(F)cc2)c2cccc(F)c2)cn1", "note": "(stereo unspecified)", "Percent Effect": -2.157}
{"smiles": "Cc1ccccc1-c1cncc(C2CCN(C(=O)CN(C)C)CC2)n1", "Percent Effect": -14.47}
{"smiles": "COc1ccc2c(c1)CCCC2CC(=O)NCC(=O)O", "note": "(stereo unspecified)", "Percent Effect": -14.49}
{"smiles": "O=C(NCc1cccc(N2CCCCC2=O)c1)[C@@H](O)c1ccccc1", "Percent Effect": -1.556}
{"smiles": "O=C(c1cccc2c1OCCO2)N1CCCC1Cn1cccn1", "note": "(stereo unspecified)", "Percent Effect": 5.303}
{"smiles": "COc1ccc(CNCC2CCN(CC(C)O)CC2)c2ccccc12", "note": "(stereo unspecified)", "Percent Effect": -9.036}
{"smiles": "O=C(c1cccc(-n2cccn2)c1)N1CCOC(CCO)C1", "note": "(stereo unspecified)", "Percent Effect": -0.5625}
{"smiles": "CCN(C(=O)CN1CCCC1c1cc(C)no1)c1ccccc1C", "note": "(stereo unspecified)", "Percent Effect": -1.91}
{"smiles": "CC(C)(C)CC(=O)N1CCCC2(CC(C(=O)Nc3ccccc3)=NO2)C1", "note": "(stereo unspecified)", "Percent Effect": 98.19}
{"smiles": "O=C([C@H]1CCCO1)N1Cc2nccn2CC(COc2cccnc2)C1", "note": "(stereo partly specified)", "Percent Effect": 99.26}
{"smiles": "O=C(NCC1CCCO1)c1nc2c(s1)CCCN2c1ncccn1", "note": "(stereo unspecified)", "Percent Effect": 95.9}
{"smiles": "CCN1C(=O)C[C@@H]2[C@@H]1CCN2S(=O)(=O)c1cccc(C)c1", "Percent Effect": -32.48}
{"smiles": "CNC(=O)c1ccc(CN(C(C)C)C(C)C)o1.Cl", "Percent Effect": -8.523}
{"smiles": "COCCN1CCC2(CC1)CC(N1CCOCC1)c1cc(C)ccc12.O=C(O)C(F)(F)F.O=C(O)C(F)(F)F", "note": "(stereo unspecified)", "Percent Effect": -13.01}
{"smiles": "Cc1csc(C2CCCN(C(=O)c3cc(Cl)c[nH]3)C2)n1", "note": "(stereo unspecified)", "Percent Effect": -0.3257}
{"smiles": "O=C(c1ccncc1)N1CCN(c2ccc(F)cc2Cl)CC1", "Percent Effect": 2.697}
{"smiles": "CCn1c(C2CCN(C(=O)c3cc(CC(C)C)on3)CC2)nn(C)c1=O", "Percent Effect": 100.4}
{"smiles": "CCOc1ccc(Cl)c(C(=O)N2CCCN(CC(N)=O)CC2)n1", "Percent Effect": 93.33}
{"smiles": "CCS(=O)(=O)CCn1ccc(NC(=O)CCc2cccc(C)c2)n1", "Percent Effect": -1.723}
{"smiles": "Cc1cc(C)cc(S(=O)(=O)NCC2CNCCOC2)c1", "note": "(stereo unspecified)", "Percent Effect": 5.985}
{"smiles": "Cc1ccc(CNCc2nnc3n2CCCC3C(F)(F)F)s1", "note": "(stereo unspecified)", "Percent Effect": -0.9896}
{"smiles": "Cc1nn(C)c(Cl)c1CNCCOc1ccc2c(c1)OCO2", "Percent Effect": -10.2}
{"smiles": "COc1ccc(C(=O)N2CCN(c3cc(CCN)nc(C)n3)CC2)cc1", "Percent Effect": -1.227}
{"smiles": "c1cc(CCN2CCCC2CN2CCCC2)ccn1", "note": "(stereo unspecified)", "Percent Effect": 17.12}
{"smiles": "CCC(CO)N(Cc1ccco1)C(=O)c1sccc1NC(C)=O", "note": "(stereo unspecified)", "Percent Effect": 21.44}
{"smiles": "O=C(NC1CCN(CC2CC2)C1)c1ccc(C(=O)c2cc[nH]c2)cc1", "note": "(stereo unspecified)", "Percent Effect": 2.424}
{"smiles": "COc1ncccc1CNC(=O)C1CC(=O)N(C)C1", "note": "(stereo unspecified)", "Percent Effect": -5.362}
{"smiles": "COCC(=O)N1CCCN(Cc2cc(O)c3ccccc3n2)CC1", "Percent Effect": -35.6}
